Values joined by “and” are separate entries in the source; they are usually repeats but may differ in a detail not shown here. Equal values may be shown once. The whole screen tested about 340,000 compounds, of which about 6,200 (1.8%) were called active. Inconclusive results (about 10%) are left out. The call rests on the fitted dose curve; in most records, active means well fitted activation curve with a large enough effect; inconclusive means small, poorly fitted or top-dose-only effect; inactive means no such curve, though single readings can be large or run the other way. The list comes from a sample in which actives are over-represented; it also holds similar structures and randomly drawn compounds. A call without a number means that no potency is given here. More than one record can exist for a structure, and the calls need not agree.
Assay: A quantitative high throughput screen for small molecules that induce DNA re-replication in SW480 colon adenocarcinoma cells. Further: nearly all actives have a fitted effect of over 55% in size.
Settings: Hoechst DNA content imaging, 48 h; series mostly up to 46.1 µM
Excerpt: H Molecular Libraries Probe Production Network [MLPCN] NIH Chemical Genomics Center [NCGC] MLPCN Grant: Fast Track K99 CA136555 Assay Provider: Melvin DePamphilis, NICHD, NIH Assay Overview Eukaryotic cells normally restrict genome duplication to once per cell division. When this process is aberrant, DNA re-replication occurs when cells reinitiate DNA replication before the first round of replication is complete. DNA re-replication induces the DNA damage response, arrests cell proliferation, and triggers apoptosis. The cell cycle components cyclin A, Cdt-1, Cdc6 and geminin are critical regulators of this process and their misregulation results in DNA re-replication in normal and cancer cells. To identify compounds that induce re-replication in normal cells, an image-based assay was used to measure DNA content of nuclei, as detected by the fluorescent DNA binding dye, Hoechst. Cell nuclei were imaged by a fluorescence scanning plate imager and compounds that induce DNA re-replication were identified by the increase of nuclei with elevated fluorescence intensity
For screening, 250 cells in 5 uL/well were dispensed into black clear 1536-well plates (Aurora) using a solenoid-based dispenser. Following transfer of 23 nL compound or DMSO vehicle by a pin tool, the plates were incubated 48 hr at 37 C and 5% CO2. After addition of 1 uL/well Hoescht stain, the plates were incubated 40 min at 37 C, 5% CO2 and total intensity of fluorescent objects (nuclei) were enumerated by an Acumen Explorer Ex3 (TTP LabTech) fluorescence scanning plate imager (405 nm excitation, 500-530 nm emission). Keywords: NIH Roadmap, MLPCN, MLI, MLSMR, qHTS, NCGC, DNA replication, cancer
Potency means the concentration at half of the fitted maximal effect.

Row | Compound | Potency | re-replication activation
1 | O=C(NNC(=O)C1CCCC1)c1ccc(F)cc1 | inactive | 
2 | COc1ccc2nc(N3C(=O)C(O)=C(C(=O)c4ccco4)C3c3ccco3)sc2c1 (stereo not given) | inactive | 
3 | Cc1ccc(N2CCN(C3=NC(=O)/C(=C\c4cccs4)S3)CC2)cc1 | inactive | 
4 | CCn1c(=S)[nH]c2cc(S(=O)(=O)N3CCOCC3)ccc21 | inactive | 
5 | CC(CN1CCOCC1)c1ccccc1 (stereo not given) | inactive | 
6 | Cc1cccn2c(=O)c3cc(C(=O)N4COCC4(C)C)n(C)c3nc12 | inactive | 
7 | C=CCC[C@@H](Cc1ccc(F)cc1)C(=O)OC[C@@H](C)NC(=O)[C@H](CC=C)CC(=O)N(CCO)Cc1ccccc1 | inactive | 
8 | CCCCCOc1ccc(CSC2=NCCN2)cc1[N+](=O)[O-] | 5.8 µM (active) | 
9 | O=C(COC(=O)c1c2c(nc3ccccc13)CCCC2)c1ccc(Br)s1 | inactive | 
10 | CCOc1cc(C(=O)N(Cc2ccccc2)c2ccc(C)cc2)ccc1OCC(=O)N1CCOCC1 | inactive | 
11 | CCOC(=O)c1c(C)[nH]c2c1-c1ccccc1C(=O)C2=O | 5.17 µM (active) | 
12 | Cc1cc([N+](=O)[O-])c(=O)[nH]c1C | inactive | 
13 | NS(=O)(=O)c1ccc(NC(=O)COC(=O)c2ccco2)cc1 | inactive | 
14 | Cc1ccc(Nc2c(O)nc[nH]c2=O)cc1C | inactive | 
15 | C[C@@H]1CN([C@@H](C)CO)C(=O)c2cccc(NS(=O)(=O)c3ccc(F)cc3)c2O[C@H]1CN(C)C(=O)NC1CCCCC1 | inactive | 
16 | C[C@H](O)[C@@H]1C(=O)N2CCc3ccc(N4CCOCC4)cc3[C@@H]2C[C@@H]1N(C)C(=O)C(C)(C)C |  | 0.113% [at 9.22 µM] (inactive)
17 | COc1ccc(CCNC(=O)COC(=O)c2ncc(Cl)c(Cl)c2Cl)cc1OC | inactive | 
18 | Cc1cccc(N(C)C(=O)c2cc3c(=O)[nH]c4ccc(C)cc4c3s2)c1 | 9.2 µM (active) | 
19 | COc1ccc(/C=C/C(=O)OCC(=O)N2CCN(S(=O)(=O)c3ccc(C)cc3C)CC2)cc1OC | inactive | 
20 | Cn1cncc1C#Cc1c(-c2ccsc2)sc2ccccc12 | inactive | 
21 | NS(=O)(=O)c1ccc(NC(=O)COC(=O)c2cc3ccccc3oc2=O)cc1 | inactive | 
22 | Cc1ccc(CNC(=O)COC(=O)C2CCC2)cc1 | inactive | 
23 | CC(C)(C)c1ccc(C(=O)NCc2ccco2)cc1 | inactive | 
24 | COc1cc(/C=C2\CCCc3c2nc2ccccc2c3C(=O)O)cc(Cl)c1O | inactive | 

Row | Compound | Potency | re-replication activation
25 | O=C(COC(=O)c1ccc(O)cc1O)c1ccc2c(c1)OCCO2 | inactive | 
26 | COc1ccccc1CCNC(=O)C(=O)NCCC1CCCCN1S(=O)(=O)c1cccs1 (stereo not given) | inactive | 
27 | Cc1ccc(Br)c(NS(=O)(=O)c2cccc(C(=O)N3CCNC(=O)C3)c2)c1 | inactive | 
28 | CCOC(=O)CCCCCC(=O)Nc1ccc2c(c1)CC(=O)N([C@@H](C)CO)C[C@H](C)[C@@H](CN(C)Cc1ccccc1)O2 | inactive | 
29 | COc1ccc(OC)c2c(N)c(C#N)c(C(F)(F)C(F)(F)F)nc12 | inactive | 
30 | Cc1nn(C)cc1/C=N/NC(=O)c1sc2ccccc2c1Cl | inactive | 
31 | CS(=O)(=O)c1sc2nc(-c3ccccc3)cc(-c3ccccc3)c2c1N | 11.2 µM (active) | 
32 | CCOc1ccc(NC(=O)CN(C)C(=O)c2cccc(S(=O)(=O)N3CCCC3)c2)cc1OCC | 6.51 µM (active) | 
33 | O=C(Cc1ccc(Cl)c(Cl)c1)Nc1ccc(SC(F)F)cc1 | inactive | 
34 | O=C(Cc1ccc(NC(=O)C2CCCN(C(=O)C3CCCCC3)C2)cc1)Nc1cccc(C(=O)N2CCCCC2)c1 (stereo not given) |  | 5.52% [at 9.22 µM] (inactive)
35 | CC1CN(Cc2ccco2)C(=S)N(c2ccccc2)C1=O (stereo not given) | inactive | 
36 | Cn1nc(-c2ccccc2)c(CO)c1Sc1ccccc1 | inactive | 
37 | Cc1noc(C)c1C(=O)OC(C)C(=O)Nc1ccc2c(c1)OCO2 (stereo not given) | inactive | 
38 | Cc1c(Cl)cnc(NC(=O)COC(=O)C2CCCC2)c1Cl | inactive | 
39 | CCN(C(=O)COC(=O)c1ccccc1O)c1cccc2ccccc12 | inactive | 
40 | COc1cc2c(-c3ccc4c(c3)OCO4)c(-c3ccsc3)oc(=O)c2cc1OC |  | -0.829% [at 9.22 µM] (inactive)
41 | CCN(CC)c1ccc(NC(=O)c2ccc(Cl)nc2)cc1 | 16.4 µM (active) | 
42 | COc1ccc(CN2CCC(n3nccc3NC(=O)CCCc3ccccc3)CC2)cc1C | 18.4 µM (active) | 
43 | CC/C(=C\c1ccc(Cl)cc1)c1ccncc1 | inactive | 
44 | COc1ccc(N2CCN(C(CNS(=O)(=O)c3ccc(C)cc3)c3ccccc3)CC2)cc1 (stereo not given) | inactive | 
45 | CCOc1ccc(N(C(=O)c2snc(C(N)=O)c2N)C(C(=O)NCC2CCCO2)c2c[nH]c3ccccc23)cc1 (stereo not given) | inactive | 
46 | O=C(Nc1c[nH]c(=O)[nH]c1=O)OCc1ccccc1 | inactive | 
47 | O=C(Nc1ccc(Cl)cc1)C1c2cccc[n+]2CC(=O)N1Cc1ccc2c(c1)OCO2 (stereo not given) | 23.1 µM (active) | 
48 | Cc1cc(C)nc(S/C=C/C(=O)c2ccccc2)n1 | 4.61 µM (active) | 

Row | Compound | Potency | re-replication activation
49 | COc1cc2c(cc1CNC[C@H]1O[C@@H](n3cnc(C(N)=O)n3)[C@H](O)[C@@H]1O)OCO2 | inactive | 
50 | O=C1CC(c2ccccc2)C(c2ccccc2)=NN1 (stereo not given) | inactive | 
51 | Cc1nc2ccc(N)nc2nc1C | inactive | 
52 | NS(=O)(=O)c1ccc(CCNc2nc(C(F)(F)F)nc3ccccc23)cc1 | inactive | 
53 | CCOC(=O)c1cccc(NS(=O)(=O)c2c(C(=O)N3CCCCCC3)c(C)n(C)c2C)c1 | inactive | 
54 | CCN1CCN(CCNC(=O)c2ccc(/C=C3/Sc4ccccc4N(Cc4cccc(C)c4)C3=O)cc2)CC1 | 20.6 µM (active) | 
55 | COC(=O)c1c(CCl)noc1C(=O)NC(C)C | 20.6 µM (active) | 
56 | CN(CCc1ccccc1)C(=O)c1cccc(NC(=O)Cc2cccc(NC(=O)C3CCCN(C(=O)C4CCC4)C3)c2)c1 (stereo not given) | inactive | 
57 | Cc1ccc(N(C(=O)c2snc(C(N)=O)c2N)C(C(=O)NCC2CCCO2)c2c[nH]c3ccccc23)cc1 (stereo not given) | inactive | 
58 | N#CC1(Nc2ccc(-c3ccc(Cl)cc3)cc2)CCCC1 | inactive | 
59 | O=S(=O)(NCC1CN(S(=O)(=O)c2ccc3c(c2)OCCO3)C1)c1c(F)cccc1F | inactive | 
60 | Oc1c(Cl)cc(Cl)c(Cl)c1Cc1c(O)c(Cl)cc(Cl)c1Cl | inactive and 16.4 µM (active) | 
61 | C[C@]12CCC(=O)C=C1C=CC1C2CC[C@@]2(C)C1CC[C@@]21CCC(=O)O1 (stereo not given in full) | inactive | 
62 | Cc1c(NC(=O)c2cccnc2)c(=O)n(-c2ccccc2)n1C | inactive | 
63 | O=C(COc1ccccc1F)NNC(=O)c1cc(Br)ccc1Cl | inactive | 
64 | CC(C)Cn1cnc2c(SCc3ccc(Cl)cc3)nc(N)nc21 | inactive | 
65 | Cc1cccc(C(=O)OCC(=O)NC(C)C2CC3CCC2C3)c1O (stereo not given) | inactive | 
66 | CC(NC(=O)C(=O)NN=C1CCC(C(C)(C)C)CC1)c1ccccc1 (stereo not given) | 0.731 µM (active) | 
67 | CC1=C(C)CC(C(=O)NNC(=O)c2csc3c2CCC(C(C)(C)C)C3)C(C(=O)O)C1 (stereo not given) | 29.1 µM (active) | 
68 | COc1ccc(OC)c(NC(=O)c2sc3nc(C)cc(C)c3c2N)c1 | 9.2 µM (active) | 
69 | O=C(NCCCN1CCOCC1)c1cn(-c2ccccc2)nc1-c1ccc(F)cc1 | inactive | 
70 | C=CCn1c(=O)n(C)c2c(=O)n(C)c(=O)n(C)c21 | inactive | 
71 | COc1ccc(/C=C/C(=O)Nc2ccc(C34CC5CC(CC(O)(C5)C3)C4)cc2)cc1OC | 18.4 µM (active) | 
72 | Cc1ccc(CNC(=O)CCNC(=O)Cn2ccc3ccccc3c2=O)cc1 | inactive | 

Row | Compound | Potency | re-replication activation
73 | NCCN1CCN2C(=O)CN(C(=O)c3ccccc3)CC12 (stereo not given) | inactive | 
74 | O=C(CNC(=O)c1ccccc1F)OCC(=O)c1c[nH]c2ccccc12 | inactive | 
75 | CCOc1ccc2nc(NC(=O)CSc3nc4c(c(=O)n(C)c(=O)n4C)n3CC)sc2c1 | inactive | 
76 | Cc1nc(SCc2ccc(F)cc2)c([N+](=O)[O-])[nH]1 | inactive | 
77 | COc1ccc(/C=N/NC(=O)c2cc(-c3cccc(C)c3)nc3ccccc23)cc1O | inactive | 
78 | CC(C)(C)c1ccc(C(=O)NCCn2c(N)c(C#N)c3nc4ccccc4nc32)cc1 | 20.6 µM (active) | 
79 | Cc1cc(NC(=O)CSCC(=O)NC(C)c2ccccc2)no1 (stereo not given) | inactive | 
80 | CCOC(=O)c1sc(NC(=O)CSc2nc(C)cc(C(F)(F)F)n2)c(C#N)c1C | inactive | 
81 | CCCCCCc1ccc(O)cc1O | inactive | 
82 | COc1ccccc1NC(=O)N(O)C1(C#N)CCCCC1 | inactive | 
83 | O=S1(=O)CSCS(=O)(=O)C1 | inactive | 
84 | COc1ccc(C)cc1NC(=O)CN1c2cccc3cccc(c23)S1(=O)=O | inactive | 
85 | O=C(N/N=C\c1cc2c(cc1Cl)OCO2)c1ccc(Br)s1 | 7.31 µM (active) | 
86 | COc1cc(C(=O)OCC(=O)NC23CC4CC(CC(C4)C2)C3)cc(OC)c1OC | inactive | 
87 | CC1Cc2ccccc2N1S(=O)(=O)c1cccc(C(=O)OCC(=O)N2CCOCC2)c1 (stereo not given) | inactive | 
88 | O=C1CC(c2ccccc2)C(=O)N2C(=O)CC(c3ccccc3)C(=O)N12 (stereo not given) | inactive | 
89 | Cc1cccc(NC(=O)c2ccc([N+](=O)[O-])o2)c1 | 3.66 µM (active) | 
90 | C=CC[C@@H](CC(=O)N[C@@H](CO)Cc1ccccc1)C(=O)NCCOC(=O)[C@@H](CC=C)CC(=O)OC(C)(C)C | inactive | 
91 | Cc1nnc2n1N=C(c1ccccc1)CS2 | inactive | 
92 | Cc1ccc(CCNC(=O)c2ccc3nc4ccccc4c(=O)n3c2)cc1 | inactive | 
93 | Cc1noc(C)c1NC(=O)Nc1ccc2c(c1)C(=O)N([C@H](C)CO)C[C@H](C)[C@@H](CN(C)C(=O)Nc1ccc(C(F)(F)F)cc1)O2 | inactive | 
94 | COc1ccccc1-c1cc(C(=O)NCCCn2ccnc2)no1 | inactive | 
95 | CC(=O)Nc1ccc(OCC(=O)NCc2ccc(C)cc2)cc1 | inactive | 

Source: PubChem BioAssay AID624297 (National Center for Advancing Translational Sciences (NCATS), 2012)
